Assay outcomes as filed in PubChem BioAssay.
This is a sample that favours compounds with a hit; in the whole collection about 2.5% have one here.
MEKK3 PB1 HTS = modulators (inhibitors or enhancers) of MEK5 binding to human MEKK3 PB1 domain; Q99759; bead-based flow cytometry, Alexa488-MEK5 binding to MEKK3; actives lie on both sides; 0 = blocked by unlabeled MEK5, 100 = vehicle; binding response (% of control), % at 10 µM; 1.4% of 290,000 active;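 active = binding response more than 3 SD above or below the average of its plate-row segment, actives on both sides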;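 note: Alexa488 bead fluorescence after subtracting the streptavidin-only scavenger bead signal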
MEKK2wt PB1 HTS = raises or lowers MEK5 binding to wildtype human MEKK2 PB1 domain. Q9Y2U5. bead flow cytometry, Alexa488-MEK5 binding to MEKK2 WT; actives lie on both sides. binding response (% of control), % at 10 µM. 1.1% of 290,000 active; in the data active = binding response below about 67% or above about 130%
MEKK2mut PB1 HTS = signal of MEK5 binding to mutant human MEKK2 PB1 domain; percent response, % at 10 µM; bead flow cytometry, Alexa488-MEK5 binding to MEKK2 mutant; 0.35% of 290,000 active; in the data active = percent response above about 24%, passing the limit was not always enough
GRK2 aptamer HTS = human GRK2 inhibition via aptamer displacement. P25098. bead flow cytometry, FAM-aptamer displacement from GRK2. inhibition of aptamer binding, % at 10 µM. 0.59% of 330,000 active. AID 488847;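 active = inhibition of aptamer binding above 40%, roughly 3 SD of noise, on plates passing a quality check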;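 note: median bead fluorescence of bound FAM aptamer so fluorescent compounds give negative values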
Target sequence (P25098 whole entry, looked up): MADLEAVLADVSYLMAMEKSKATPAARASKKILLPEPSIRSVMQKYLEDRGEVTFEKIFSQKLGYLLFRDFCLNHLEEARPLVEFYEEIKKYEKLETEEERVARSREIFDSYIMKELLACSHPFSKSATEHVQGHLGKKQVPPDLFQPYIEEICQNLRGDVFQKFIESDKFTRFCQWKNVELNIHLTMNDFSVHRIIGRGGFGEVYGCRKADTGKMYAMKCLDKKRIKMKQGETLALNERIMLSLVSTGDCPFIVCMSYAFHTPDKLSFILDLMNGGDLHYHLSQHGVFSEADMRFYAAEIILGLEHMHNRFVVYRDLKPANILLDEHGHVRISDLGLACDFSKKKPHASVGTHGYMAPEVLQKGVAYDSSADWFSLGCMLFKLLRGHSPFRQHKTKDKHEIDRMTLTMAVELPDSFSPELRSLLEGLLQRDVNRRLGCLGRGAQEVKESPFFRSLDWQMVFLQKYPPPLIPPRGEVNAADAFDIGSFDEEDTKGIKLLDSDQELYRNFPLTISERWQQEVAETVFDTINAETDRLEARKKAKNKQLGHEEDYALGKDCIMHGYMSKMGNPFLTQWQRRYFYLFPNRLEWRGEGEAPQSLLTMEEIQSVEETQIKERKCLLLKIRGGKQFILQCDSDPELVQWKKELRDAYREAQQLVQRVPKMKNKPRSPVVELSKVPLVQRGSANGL
MEKK2wt confirm = raises or lowers MEK5 binding to wildtype human MEKK2, retest. AID 1892. 2.4% of 5,900 active. shares compounds with MEKK3 PB1 HTS. binding response (% of control), % at 10 µM. bead flow cytometry, Alexa488-MEK5 binding to MEKK2 WT; actives lie on both sides; in the data active = binding response below about 16% or above about 210%; inactive = in between
MEKK2mut-MEK5 = signal of MEK5 binding to mutant human MEKK2, retest; 2% of 5,900 active; bead flow cytometry, Alexa488-MEK5 binding to MEKK2 mutant; shares compounds with MEKK3 PB1 HTS; percent response, % at 10 µM; in the data active = percent response mostly above about 71%, no sharp cut-off; inactive = mostly below about 38%;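 note: higher means compound restores mutant binding toward wildtype level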
MEKK3 confirm = confirmation of inhibitors of MEK5 binding to human MEKK3 | bead flow cytometry, Alexa488-MEK5 binding to MEKK3; stronger effect = lower value | 1.8% of 5,900 active | shares compounds with MEKK3 PB1 HTS | binding response (% of control), % at 10 µM;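 active = binding response below 72% of control, or above a set upper limit, though filed actives all read lower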;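 note: 100% = DMSO only wells and 0% = binding blocked by excess unlabeled MEK5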
Starred values were filed as active, the others as inactive; ! = a repeat was not active; [ ] = dose if it differs, or a comment.

COc1ccc(NS(=O)(=O)c2cccc(C(=O)NC3CCN(Cc4ccccc4)CC3)c2)cc1 was read as MEKK3 PB1 HTS 77*[inhibitor], MEKK2wt PB1 HTS 110, MEKK2mut PB1 HTS -4, GRK2 aptamer HTS 0, MEKK2wt confirm 120, MEKK2mut-MEK5 7 and MEKK3 confirm 105.
Screening Cc1nn(C)cc1-c1cc(C(=O)O)c2ccccc2n1 returned MEKK3 PB1 HTS 65*[inhibitor], MEKK2wt PB1 HTS 23*[inhibitor], MEKK2mut PB1 HTS -3, GRK2 aptamer HTS 4, MEKK2wt confirm 95, MEKK2mut-MEK5 -3 and MEKK3 confirm 97.
For CCOC(=O)c1sc(NC(=O)c2cc3n(n2)C(C(F)(F)F)CC(c2ccccc2)N3)c(C(=O)OCC)c1C (stereo not given) the results were MEKK3 PB1 HTS 81*[inhibitor], MEKK2wt PB1 HTS 84, MEKK2mut PB1 HTS -14, GRK2 aptamer HTS 3, MEKK2wt confirm 102, MEKK2mut-MEK5 -3 and MEKK3 confirm 99.
For O=C(NCCC1=CCCCC1)C(=O)c1c[nH]c2ccccc12 the results were MEKK3 PB1 HTS 133*, MEKK2wt PB1 HTS 106, MEKK2mut PB1 HTS 1, GRK2 aptamer HTS 4, MEKK2wt confirm 96, MEKK2mut-MEK5 -12 and MEKK3 confirm 99.
For Cc1cc(C)nc(SCCC(=O)N2CCOCC2)n1 the results were MEKK3 PB1 HTS 123*, MEKK2wt PB1 HTS 123, MEKK2mut PB1 HTS 11, GRK2 aptamer HTS 1, MEKK2wt confirm 99, MEKK2mut-MEK5 -1 and MEKK3 confirm 100.
For Cc1ccccc1-c1nc(CN2CCC(C(=O)NCCCN3CC(C)CC(C)C3)CC2)c(C)o1 (stereo not given) the results were MEKK3 PB1 HTS 107, MEKK2wt PB1 HTS 142*, MEKK2mut PB1 HTS 18, GRK2 aptamer HTS 0, MEKK2wt confirm 127, MEKK2mut-MEK5 18 and MEKK3 confirm 102.
O=C(NC(=O)c1csnn1)Nc1ccccc1Cl was read as MEKK3 PB1 HTS 101, MEKK2wt PB1 HTS 102, MEKK2mut PB1 HTS -3 and GRK2 aptamer HTS 4.
Screening Cc1nc2ccccc2nc(=O)c1NNc1ccccc1 returned MEKK3 PB1 HTS 51*[inhibitor], MEKK2wt PB1 HTS 80, MEKK2mut PB1 HTS -2, MEKK2wt confirm 91, MEKK2mut-MEK5 -7 and MEKK3 confirm 94.
`Cc1cc(-c2n[nH]c(=S)n2/N=C/c2ccc(Cl)c([N+](=O)[O-])c2)n[nH]1` gave MEKK3 PB1 HTS 155*, MEKK2wt PB1 HTS 109, MEKK2mut PB1 HTS 0, GRK2 aptamer HTS 0, MEKK2wt confirm 103, MEKK2mut-MEK5 -5 and MEKK3 confirm 104.
For O=C(Cc1ccccc1)NNC(=S)Nc1ccc(Cl)cc1 the results were MEKK3 PB1 HTS 93, MEKK2wt PB1 HTS 94, MEKK2mut PB1 HTS -1 and GRK2 aptamer HTS 0.
COc1ccc(-c2[nH]c(-c3ccc(C)cc3)nc2SCC(=O)Nc2nccs2)cc1 was read as MEKK3 PB1 HTS 134*, MEKK2wt PB1 HTS 106, MEKK2mut PB1 HTS 0, GRK2 aptamer HTS 0, MEKK2wt confirm 109, MEKK2mut-MEK5 5 and MEKK3 confirm 103.
Screening Cn1c(SCC(=O)N2CCCC2)nnc1-c1ccc(S(=O)(=O)N2CCCC2)cc1 returned MEKK3 PB1 HTS 98, MEKK2wt PB1 HTS 101, MEKK2mut PB1 HTS 7 and GRK2 aptamer HTS 3.
Screening Cc1cnc(C(=O)OCC(=O)c2ccccc2)cn1 returned GRK2 aptamer HTS 1.
For CC(C)[C@H](NC(=O)c1cccc(CN(Cc2ccccc2)C(=O)/C=C/c2ccccc2)c1)C(=O)O the results were GRK2 aptamer HTS 2.
`COc1cc(CNCCO)cc(Cl)c1OCc1ccc(Cl)cc1Cl` gave MEKK3 PB1 HTS 106, MEKK2wt PB1 HTS 161*, MEKK2mut PB1 HTS 25, GRK2 aptamer HTS 0, MEKK2wt confirm 160, MEKK2mut-MEK5 27 and MEKK3 confirm 108.
`Cc1nn(C)cc1CNC(=O)c1cccc(Br)c1` gave MEKK3 PB1 HTS 122*, MEKK2wt PB1 HTS 96, MEKK2mut PB1 HTS 8, GRK2 aptamer HTS 3, MEKK2wt confirm 99, MEKK2mut-MEK5 2 and MEKK3 confirm 97.
CCC(C)NS(=O)(=O)c1ccc(S(=O)(=O)N(CCc2ccc(OC)c(OC)c2)Cc2cccs2)cc1 (stereo not given) was read as MEKK3 PB1 HTS 147*, MEKK2wt PB1 HTS 107, MEKK2mut PB1 HTS -1, GRK2 aptamer HTS 0, MEKK2wt confirm 99, MEKK2mut-MEK5 -2 and MEKK3 confirm 102.
For CC(=O)c1ccc(OCCCC(=O)NNC(=O)c2ccccn2)cc1 the results were GRK2 aptamer HTS 0.
CCOc1cc(/C=C2/SC(=S)N(Cc3ccccc3)C2=O)ccc1O was read as MEKK3 PB1 HTS 96, MEKK2wt PB1 HTS 61*[inhibitor], MEKK2mut PB1 HTS -4, GRK2 aptamer HTS 5, MEKK2wt confirm 84, MEKK2mut-MEK5 -6 and MEKK3 confirm 101.
COc1ccc(NC(=O)/C(C#N)=C/c2cc(C)n(-c3ccc(N4CCOCC4)c([N+](=O)[O-])c3)c2C)cc1 was read as MEKK3 PB1 HTS 132*, MEKK2wt PB1 HTS 102, MEKK2mut PB1 HTS 0, GRK2 aptamer HTS 1, MEKK2wt confirm 102, MEKK2mut-MEK5 3 and MEKK3 confirm 106.
For Cc1cc(NC(=O)c2cc(C)on2)n(-c2ccccc2)n1 the results were MEKK3 PB1 HTS 74*[inhibitor], MEKK2wt PB1 HTS 79, MEKK2mut PB1 HTS -4, GRK2 aptamer HTS 0, MEKK2wt confirm 98, MEKK2mut-MEK5 3 and MEKK3 confirm 97.
`CCCCn1c(-c2ccc(Cl)c(Cl)c2)nc2cc3[nH]c(=O)c(C(C)C)nc3cc21` gave MEKK3 PB1 HTS 97, MEKK2wt PB1 HTS 83, MEKK2mut PB1 HTS 0 and GRK2 aptamer HTS 6.
CC1(C)CCc2c([nH]c3ccccc3c2=O)O1 was read as MEKK3 PB1 HTS 110, MEKK2wt PB1 HTS 96, MEKK2mut PB1 HTS 1 and GRK2 aptamer HTS 0.
`CCSc1ccc([C@@H]2[C@H]3C(=O)N(C)C(=O)[C@H]3[C@]3(C(=O)OC)CCCCN23)cc1OC` gave GRK2 aptamer HTS 0.
For O=C1NC(=S)S/C1=C\c1ccc(SCc2ccco2)o1 the results were MEKK3 PB1 HTS 101, MEKK2wt PB1 HTS 102, MEKK2mut PB1 HTS 2 and GRK2 aptamer HTS 0.
Cn1nc(C(=O)OCC(=O)Nc2ccc3ccccc3c2)c2ccccc2c1=O was read as MEKK3 PB1 HTS 93, MEKK2wt PB1 HTS 92, MEKK2mut PB1 HTS -3 and GRK2 aptamer HTS 4.
For COc1ccc2[nH]c3c(c2c1)CCN1C(=O)C(CC(=O)NC/C=C(\C)CCC=C(C)C)C[C@H](C(=O)N2CCOCC2)[C@@]31CCC1CCCC1 (stereo not given in full) the results were GRK2 aptamer HTS 5.
Cc1nnc(NC(=O)CSc2nnc(CC(=O)Nc3ccccc3Cl)n2C)s1 was read as MEKK3 PB1 HTS 97, MEKK2wt PB1 HTS 95, MEKK2mut PB1 HTS -7 and GRK2 aptamer HTS 1.
